The results in this text go back to PubChem BioAssay AID493083 (Broad Institute, 2011).

In all, about 2,400 compounds went through this assay and about 95 (4%) were called active. Not shown: some 3% with an inconclusive outcome.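 How the source made its calls: active means compounds lowering signal whose fitted AC50 is at most ten times the top tested dose; inconclusive means flat fit with moderate inhibition, or poor curve fit; inactive means the rest.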 Not all results are given here. Entries with a potency or affinity are not part of this list.

This experiment can be described thus: decrease of heat-induced HSF-1 GFP reporter, dose response, NIH3T3 R4 cells, GFP/RFP, cherry-pick, set 3 (AID 493083). Particulars: NIH3T3 R4 HSF-1 GFP reporter, heat shock, 48 h; series mostly up to 19.5 µM.
On to `CCC(C(=O)OCC(=O)Nc1cc(Cl)ccc1Cl)c1ccccc1` (stereo not drawn), for which the molecule was called inactive.

`O=C(O)c1cccc(Nc2ccnc(Nc3cccc(C(=O)O)c3)n2)c1`: the outcome was inactive. `Cc1cc(Nc2cccc(Cl)c2)nc(-c2ccccc2O)n1`: the outcome was inactive. On to `CC(=O)NC(=S)Nc1cccc(S(=O)(=O)NC2=NCCC2)c1`, for which the molecule was called inactive.

As for `Cn1c(=O)c2ncn(CC(=O)Nc3ccc4c5c(cccc35)CC4)c2n(C)c1=O`, the result was inactive. `COc1ccc(OCCN2C(=O)c3ccccc3C2=O)cc1`: the molecule was classed as inactive. For `CCN(CC)C(=O)CN1C(=O)/C(=C/c2ccccc2)SC1=S` the value was “inactive”. For `CC(C)N1CCC(N2CCN(C3CCCC3)CC2CCO)CC1` (stereo not drawn), the outcome was inactive. In the case of `CCCC(C)NS(=O)(=O)c1ccccc1` (stereo not drawn), the result was inactive.

`CC(CCc1ccccc1)NC(=O)CCNS(=O)(=O)c1ccccc1` (stereo not drawn): the molecule was called inactive.

For the molecule `Cc1ccc(-c2nnn(CC(=O)N(Cc3cccs3)C(C(=O)NC3CCCC3)c3ccncc3)n2)cc1` (stereo not drawn), the molecule was classed as inactive. For `CCCN(CCC)S(=O)(=O)c1ccc(NC(=O)c2cc(C(=O)OC)cc([N+](=O)[O-])c2)cc1` the value was “inactive”; for `NC(=O)CC(NC(=O)Cc1ccc(Cl)cc1)c1ccc(NC2CCCCCC2)c([N+](=O)[O-])c1` (stereo not drawn), “inactive”. `Cc1cc(C)cc(SCc2noc(C(=O)NCc3ccccc3)c2C(=O)NCc2ccccc2)c1`: the result was inactive. For `O=[N+]([O-])c1ccccc1CCc1cnc(Cl)s1` the value was “inactive”. For `O=C(CNC(=O)C1CCCCC1)NC1=NCCS1` the value was “inactive”; for `CC(C)(C)N1[C@@H](CC(=O)O)c2cc(C(F)(F)F)ccc2S1(=O)=O`, “inactive”.

Consider `Cc1cc(C)n(-c2ccc(NC(=O)C3CCCCN3C(=O)c3ccoc3C)cc2)n1` (stereo not drawn), for which the outcome was inactive.

Regarding `COc1ccc(C(C)NC(=S)NC2CCCCC2)cc1OC` (stereo not drawn), the molecule was called inactive. For `COc1ccc(C(C(=O)NC2CCCCC2)N(C(=O)CCl)c2cccc(Cl)c2)cc1` (stereo not drawn), the outcome was inactive. Under `O=C1N=C(N2CCCC2)S/C1=C\C=C\c1ccccc1` stands “inactive”.

`Cc1nn2c(CN(C(=O)CN3CCOCC3)c3ccccc3)nnc2c2ccccc12`: the molecule was classed as inactive. Under `O=C(CCCCn1c(=O)[nH]c2ccsc2c1=O)NCc1cccnc1` stands “inactive”; under `CCCC(=O)Nc1cccc(NC(=O)c2cccc([N+](=O)[O-])c2C)c1`, “inactive”.

For the molecule `CCOC(=O)/C(C#N)=C/c1cc(C)n(-c2ccccc2)c1C`, the molecule was classed as inactive. Under `Cc1cccc(NC(=O)c2sc(-c3ccccc3)nc2-c2ccc([N+](=O)[O-])cc2)c1` stands “inactive”; under `CCCCNC(=O)C(c1ccc(OCC(=O)OC)c(C(=O)OC)c1)N(CCc1c[nH]c2ccccc12)C(=O)CCCCCN1C(=O)NC(c2ccc(-c3ccccc3)cc2)C(C(=O)OCc2ccccc2)=C1C` (stereo not drawn), “inactive”. Under `CC1=C(C(=O)Nc2ccccc2)C(c2cc(CN3CCOCC3)cs2)C2=C(CCCC2=O)N1` (stereo not drawn) stands “inactive”; under `COC(=O)C1(Cc2ccccc2)NC(c2ccccc2C)C2C(=O)N(c3ccc4c(c3)OCO4)C(=O)C21` (stereo not drawn), “inactive”.

For `Cc1cccc(N(Cc2ccccc2)C(=O)CCl)c1`, the call was inactive.

With `CCN(C(=O)COC(=O)/C=C/c1ccccc1)C1CCCCC1`, the outcome was inactive. For `CC(C)(C)C(CN1CCCC1)OC(=O)c1ccccc1` (stereo not drawn) the value was “inactive”; for `COc1ccc(OC)c(N=C2SCCCN2C(=O)c2ccc(N3C(=O)CCC3=O)cc2)c1`, “inactive”; for `CCOc1ccc(CCNC(=O)c2nn(C)c3c2CS(=O)(=O)c2ccccc2-3)cc1`, “inactive”. With `Cc1cc(C)c2cc(CN(CCN(C)C)C(=O)Nc3ccccc3Cl)c(=O)[nH]c2c1`, the molecule was classed as inactive.

For the molecule `Cc1ccc(C(=O)N2CCCC(Nc3ccc(F)cc3)C2)cc1C` (stereo not drawn), the result was inactive.

`Cc1ccc(-n2ncc3c(NCc4ccc5c(c4)OCO5)ncnc32)c(C)c1`: the molecule was called inactive. For `Nc1ccccc1SCC(=O)Nc1ccc2c(c1)OCCO2` the value was “inactive”; for `CC(=O)c1ccc(NC(=O)c2cnn3ccccc23)cc1`, “inactive”; for `Cc1cc(/C([O-])=C(/C(=S)Nc2ccccc2)[n+]2ccccc2)c(C)n1-c1ccccc1`, “inactive”. `NC(=O)COC(=O)c1cc(=O)[nH]c2ccccc12`: the outcome was inactive. For `COc1ccc(NC(=O)CN(C)CC(=O)Nc2ccc3c(c2)CCC3)cc1` the value was “inactive”.

For `CCO[C@@H]1OC(C(=O)NCc2ccccc2)=C[C@H](c2ccc3c(c2)OCO3)[C@H]1CCCO`, the molecule was called inactive.

With `CC[n+]1c(/C=C/c2cc([N+](=O)[O-])ccc2O)ccc2ccccc21`, the molecule was called inactive. For `COc1ccc(N2CCN(S(=O)(=O)c3cc4c(cc3C)N(C(C)=O)CCO4)CC2)cc1` the value was “inactive”; for `COc1ccc(NC(=O)CCN2CCN(S(=O)(=O)c3ccc(OC)cc3)CC2)cc1`, “inactive”; for `Cc1cc(NC(=O)C2C3C(=O)N(Cc4ccc(Cl)cc4)C(C(=O)NC(C)(C)C)C34C=CC2(C)O4)no1` (stereo not drawn), “inactive”. `COc1cc(OC)c(NC(=O)CN(C)S(=O)(=O)c2ccc3[nH]c(=O)oc3c2)cc1Cl`: the outcome was inactive. For `O=C(CCl)NC(Cc1ccccc1)c1ccccc1` (stereo not drawn) the value was “inactive”; for `O=C(CCl)Nc1ccccc1C(=O)c1ccccc1`, “inactive”; for `O=C1C2CCCN2c2ccc(S(=O)(=O)N3CCOCC3)cc2N1Cc1cccc(C(F)(F)F)c1` (stereo not drawn), “inactive”. Under `O=C(CSc1nnc(CNC(=O)c2cccs2)o1)NCc1ccc(F)cc1` stands “inactive”. Under `COCCNC(=O)CSC1=N/C(=C/c2ccc(Cl)c(Cl)c2)C(=O)N1c1ccccc1F` stands “inactive”; under `CC(C)Sc1nc(SCC(=O)NCc2ccco2)c2c3c(sc2n1)COC(C)(C)C3`, “inactive”; under `CCOC(=O)N1CCN(C(=S)Nc2ccc(C)cc2C)CC1`, “inactive”.

Consider `CC1CCCN(S(=O)(=O)c2ccc(Br)s2)C1` (stereo not drawn), for which the outcome was inactive. For `Cc1ccc(Cl)cc1NC(=O)C1COc2ccccc2O1` (stereo not drawn) the value was “inactive”; for `CN(C)c1ccc(/C=N/NC(=O)C2COc3ccccc3O2)o1` (stereo not drawn), “inactive”. For `O=S(=O)(Cc1cc(Oc2ccccc2)nc(-c2ccccc2)n1)c1ccccc1` the value was “inactive”. Under `O=C(O)C(=O)Nc1ccc(NC(=O)C(c2ccccc2)c2ccccc2)cc1` stands “inactive”. In the case of `CCCS(=O)(=O)N1CCc2cc(OC)c(OC)cc2C1`, the molecule was called inactive.

`Nc1ncnc2nc(N3CCN(C(=O)c4ccccc4)CC3)[nH]c12`: the outcome was inactive. On to `O=C(CSC(=S)N1CCOCC1)Nc1nc(-c2ccccc2)c(-c2ccccc2)o1`, for which the outcome was inactive. For `Nc1nc(Cl)nc2c1ncn2C1CC(O)C(CO)O1` (stereo not drawn) the value was “inactive”; for `CN1CCN(S(=O)(=O)c2cccc(C(=O)NCCC3=CCCCC3)c2)CC1`, “inactive”; for `COc1ccc(N2CCN(c3ccc(NC(=O)NN)cc3)CC2)cc1`, “inactive”.

As for `Cc1cc(NC(=O)c2ccc3nc(C)sc3c2)no1`, the molecule was classed as inactive. Turning to `COc1ccccc1N1CCN(C(=S)Nc2ccc(F)cc2)CC1`, the result was inactive. For `O=c1[nH]cc(S(=O)(=O)c2ccccc2)[nH]1` the value was “inactive”. With `CC1CCN(CC(=O)NC2CCCCC2)CC1`, the molecule was called inactive. For `CCS(=O)(=O)N1CCN(C(=O)c2ccccc2)CC1` the value was “inactive”. Under `Cc1ccc2c(c1)c(C)c(C)n2CC(O)Cn1nnc2ccccc21` (stereo not drawn) stands “inactive”; under `O=S1(=O)N[C@H](c2ccccc2)C[C@H](c2ccc(C(F)(F)F)cc2)O1`, “inactive”; under `CC(C)[C@H](NC(=O)Cc1ccccc1)C(=O)OCc1cc(=O)n2c(n1)sc1ccccc12`, “inactive”.

On to `Cc1ccc(CN2CCN(Cc3cccc(OCCO)c3)CC2CCO)o1` (stereo not drawn), for which the call was inactive. For `Cc1ccc(-c2nn(-c3ccccc3)cc2CN(C)C(=O)CCC(=O)O)cc1C`, the outcome was inactive. Under `Fc1ccc(-n2cc(CNCCc3ccccn3)c(-c3ccccc3Cl)n2)cc1` stands “inactive”; under `CN=c1scc(-c2cccs2)n1/N=C/c1ccccc1O`, “inactive”.

Regarding `CN=c1scc(-c2ccccc2F)n1/N=C/c1ccc[nH]1`, the result was inactive. With `CN(C)S(=O)(=O)c1ccc(-c2csnn2)s1`, the call was inactive.

With `CCn1c(C(C#N)/C(=N\S(=O)(=O)c2cccs2)c2ccccc2)nc2ccccc21` (stereo not drawn), the result was inactive. Under `Cc1ccc(S(=O)(=O)N2CCC(C(=O)N[C@@H](Cc3ccccc3)C(=O)O)CC2)cc1` stands “inactive”. Under `CCN1C(=O)c2ccccc2S(=O)c2ccc(C(=O)NCc3ccc(OC)cc3)cc21` (stereo not drawn) stands “inactive”; under `Cc1ccc(C(=O)Nc2cc3ccccc3oc2=O)cc1`, “inactive”. Under `Cc1nc2ccc(NC(=O)N3CCSCC3)cc2s1` stands “inactive”; under `COC(=O)c1cc(S(=O)(=O)NCc2ccc(F)cc2)cn1C`, “inactive”.

As for `COc1ccc(CNC(=O)CCCNC(=O)c2ccc(Cl)cc2)cc1OC`, the result was inactive. Consider `C=CCOc1ccccc1CN(C(=O)CCl)c1ccc2c(c1)OCO2`, for which the molecule was called inactive.
